This note sets out measurements from PubChem BioAssay (NCATS).

The nature of assay [1]: Quantitative High-Throughput drug screen in 47 multiple myeloma cell lines against the NCATS MIPE library collection: H1112_PLB cell viability assay (AID 1918967; further: nearly all actives have a fitted effect of over 30% in size). Summed up: (§1)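 CellTiter-Glo luminescence (ATP) after 48 h compound exposure, 37C/5% CO2; 500 cells/well; MIPE 4.0 approved/investigational drugs pinned in; DMSO = 100%, media only = 0% viability.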
The nature of assay [2]: Quantitative High-Throughput drug screen in 47 multiple myeloma cell lines against the NCATS MIPE library collection: Karpas25_ECACC cell viability assay (AID 1918968; further: nearly all actives have a fitted effect of over 35% in size). A digest of the protocol: as §1
A short description of assay [3]: Quantitative High-Throughput drug screen in 47 multiple myeloma cell lines against the NCATS MIPE library collection: KMS27_JCRB cell viability assay (AID 1918970). Further: nearly all actives have a fitted effect of over 30% in size. Summed up: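 ATP-based viability (CellTiter-Glo luminescence) is measured in cells treated 48 h with approved and investigational drugs at 37 °C. Controls are DMSO-only wells for full viability and media-only wells for none.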

Assay [4] in a line: Quantitative High-Throughput drug screen in 47 multiple myeloma cell lines against the NCATS MIPE library collection: KMS12BM_JCRB cell viability assay (AID 1918971). Further: nearly all actives have a fitted effect of over 35% in size. Summed up: as §1
Assay [5] is described as follows: Quantitative High-Throughput drug screen in 47 multiple myeloma cell lines against the NCATS MIPE library collection: KMS12PE_JCRB cell viability assay (AID 1918972). Further: nearly all actives have a fitted effect of over 30% in size. Summed up:
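Approved and investigational drugs from MIPE 4.0 were added by pin tool to 500 cells per well. After 48 hours at 37C, ATP-based CellTiter-Glo luminescence indicated remaining viability.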

The nature of assay [6]: Quantitative High-Throughput drug screen in 47 multiple myeloma cell lines against the NCATS MIPE library collection: KMS26_JCRB cell viability assay (AID 1918975). Further: nearly all actives have a fitted effect of over 45% in size. A digest of the protocol:
as §1

A short description of assay [7]: Quantitative High-Throughput drug screen in 47 multiple myeloma cell lines against the NCATS MIPE library collection: MOLP8_DSMZ cell viability assay (AID 1918977). Further: nearly all actives have a fitted effect of over 45% in size. A digest of the protocol: (§2)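 MIPE 4.0 approved/investigational drugs; 500 cells/well; 48 h 37 °C humidified 5% CO2; CTG luminescence readout; DMSO = 100%, media = 0% viability.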
A short description of assay [8]: Quantitative High-Throughput drug screen in 47 multiple myeloma cell lines against the NCATS MIPE library collection: NCIH929_DSMZ cell viability assay (AID 1918978). Further: nearly all actives have a fitted effect of over 35% in size. A digest of the protocol:
as §2

Assay [9] can be described thus: Quantitative High-Throughput drug screen in 47 multiple myeloma cell lines against the NCATS MIPE library collection: MM1S_ATCC cell viability assay (AID 1918980). Further: nearly all actives have a fitted effect of over 45% in size. Summed up: as §2
Assay [10] is described as follows: Quantitative High-Throughput drug screen in 47 multiple myeloma cell lines against the NCATS MIPE library collection: LP1_DSMZ cell viability assay (AID 1918982). Further: nearly all actives have a fitted effect of over 35% in size. Summed up:
as §2

The nature of assay [11]: Quantitative High-Throughput drug screen in 47 multiple myeloma cell lines against the NCATS MIPE library collection: KMS28PE_JCRB cell viability assay (AID 1918983). Further: nearly all actives have a fitted effect of over 35% in size. Summed up: as §2
Assay [12] can be described thus: Quantitative High-Throughput drug screen in 47 multiple myeloma cell lines against the NCATS MIPE library collection: OCIMY7_PLB cell viability assay (AID 1918987). Further: nearly all actives have a fitted effect of over 65% in size. Summed up: as §2
The nature of assay [13]: Quantitative High-Throughput drug screen in 47 multiple myeloma cell lines against the NCATS MIPE library collection: JJN3_DSMZ cell viability assay (AID 1918966; further: nearly all actives have a fitted effect of over 50% in size). Summed up: as §1
Assay [14] can be described thus: Quantitative High-Throughput drug screen in 47 multiple myeloma cell lines against the NCATS MIPE library collection: OCIMY1_PLB cell viability assay (AID 1918979). Further: nearly all actives have a fitted effect of over 35% in size. Summed up: as §2
Assay [15] can be described thus: Quantitative High-Throughput drug screen in 47 multiple myeloma cell lines against the NCATS MIPE library collection: L363_DSMZ cell viability assay (AID 1918984). Further: nearly all actives have a fitted effect of over 40% in size. Summed up:
as §2

Assay [16] in a line: Quantitative High-Throughput drug screen in 47 multiple myeloma cell lines against the NCATS MIPE library collection: KMS34_JCRB cell viability assay (AID 1918985). Further: nearly all actives have a fitted effect of over 40% in size. A digest of the protocol:
as §2

Assay [17] is described as follows: Quantitative High-Throughput drug screen in 47 multiple myeloma cell lines against the NCATS MIPE library collection: KMS20_JCRB cell viability assay (AID 1918973). Further: nearly all actives have a fitted effect of over 45% in size. A digest of the protocol: as §1
Assay [18] is described as follows: Quantitative High-Throughput drug screen in 47 multiple myeloma cell lines against the NCATS MIPE library collection: MM1R_ATCC cell viability assay (AID 1918981). Further: nearly all actives have a fitted effect of over 35% in size. Summed up: as §2
Assay [19] in a line: Quantitative High-Throughput drug screen in 47 multiple myeloma cell lines against the NCATS MIPE library collection: MMM1_PLB cell viability assay (AID 1918976). Further: nearly all actives have a fitted effect of over 35% in size. Summed up: as §2
The nature of assay [20]: Quantitative High-Throughput drug screen in 47 multiple myeloma cell lines against the NCATS MIPE library collection: KMS21BM_JCRB cell viability assay (AID 1918974). To be noted: ATP luminescence, 48 h; viability: at 45.8 µM (top of the series). A digest of the protocol:
as §1

Records with an inconclusive call do not appear. The source made the active and inactive calls. The call rests on the fitted dose curve; in most records, active means well fitted curve in the direction sought with a large enough effect; inconclusive means small, poorly fitted or top-dose-only effect, or another doubt; inactive means no such curve, though single readings can be large; an effect the other way counts as inactive or inconclusive.
Potency means the concentration at half of the fitted maximal effect.

Consider `COc1cccc2c1[C@]13CCN(CC4CC4)[C@H](C2)[C@]1(OC)CCC(=O)C3`, for which the Potency result in [1], in [2], in assay [3], in assay [4], in [5] and in [6] was “inactive” throughout. Besides, the Potency result in assay [7], in assay [8], in [9], in assay [10], in assay [11] and in [12] was “inactive” in each case.
Turning to `CCCC[N+]1(C)[C@H]2CC(OC(=O)[C@H](CO)c3ccccc3)C[C@H]1[C@H]1O[C@H]12` (some centres undefined), the Potency entry in assay [13], in assay [1], in assay [2], in assay [3], in assay [6] and in assay [8] was “inactive” each time. The Potency result in assay [14], in assay [10], in assay [11], in assay [15] and in [16] was “inactive” throughout.
Take `CN(C)NC(=O)CCC(=O)O`: the Potency result in [1], in assay [2], in assay [3], in [5], in assay [6] and in assay [8] was “inactive” each time. For the same compound, the Potency entry in [10], in [15] and in assay [16] was “inactive” throughout. Besides, in assay [4], the Potency was 7.43 µM (active).
On to `COc1cc([C@@H]2c3cc4c(cc3[C@@H](O)C3COC(=O)C32)OCO4)cc(OC)c1O` (some centres undefined), for which the Potency in assay [13] was 0.118 µM (active); in [1], 0.0526 µM (active); in assay [2], 0.059 µM (active); in assay [3] it was 0.0148 µM (active); in assay [4] it was 0.0418 µM (active); in assay [17], 0.0662 µM (active). Also, the Potency was 0.105 µM (active) in assay [6]; 0.132 µM (active) in assay [8]; 0.0418 µM (active) in [14]; 0.0833 µM (active) in [18]; 0.0418 µM (active) in assay [11]; 0.0132 µM (active) in assay [15]. Also, the Potency was 0.0187 µM (active) in assay [16] and 0.0526 µM (active) in assay [12].
In the case of `CC1=C(O)C(=O)C=C2C1=CC=C1[C@@]2(C)CC[C@@]2(C)[C@@H]3C[C@](C)(C(=O)O)CC[C@]3(C)CC[C@]12C`, the Potency in assay [13] was 0.743 µM (active); in assay [1] it was 1.32 µM (active); in [2], 0.833 µM (active); in assay [3], 1.87 µM (active); in assay [4] it was 0.526 µM (active); in assay [17], 0.935 µM (active). Besides, the Potency is 0.418 µM (active) in assay [6]; 1.18 µM (active) in assay [19]; 0.418 µM (active) in assay [7]; 0.372 µM (active) in assay [8]; 0.662 µM (active) in [9]; 0.469 µM (active) in [18]. For the same compound, the Potency in assay [10] is 0.833 µM (active); in assay [11], 0.833 µM (active); in assay [15], 0.662 µM (active); in assay [16], 0.743 µM (active); in assay [12] it was 0.296 µM (active).
As to `O=c1[nH]c2ccccc2n1C1CCN(Cc2ccc(-c3[nH]c4cc5ncnc5cc4nc3-c3ccccc3)cc2)CC1`, the Potency was 0.833 µM (active) in [1]; 8.33 µM (active) in assay [2]; 18.7 µM (active) in [3]; 20.9 µM (active) in [4]; 10.5 µM (active) in assay [5]; 2.35 µM (active) in [17]. The Potency in assay [20] was 16.6 µM (active); in [6] it was 23.5 µM (active); in assay [8], 0.662 µM (active); in assay [18], 16.6 µM (active); in assay [10], 20.9 µM (active); in assay [11] it was 20.9 µM (active). Also, the Potency in assay [15] was 5.9 µM (active); in assay [12], 8.33 µM (active).
With `CC(=Cc1csc(C)n1)[C@@H]1C[C@H]2O[C@@H]2CCC[C@H](C)[C@@H](O)[C@@H](C)C(=O)C(C)(C)[C@@H](O)CC(=O)O1`, the Potency in assay [13] is 0.264 µM (active). The Potency entry in assay [1], in [2], in assay [4], in [6], in assay [8] and in assay [14] was “inactive” throughout. The Potency result in assay [9], in assay [10], in [11], in assay [16] and in assay [12] was “inactive” each time.
As for `NC1CC1c1ccccc1` (centres undefined), the Potency entry in [1], in assay [2], in assay [3], in assay [4], in assay [5] and in assay [17] was “inactive” in each case. Further, the Potency result in assay [6], in [7], in assay [8], in assay [14], in assay [10] and in assay [12] was “inactive” in each case.
With `COc1ccc(C(=O)c2c(C)n(CCN3CCOCC3)c3cc(I)ccc23)cc1`, the Potency was 16.6 µM (active) in assay [1]; 18.7 µM (active) in assay [2]; 13.2 µM (active) in assay [3]; 23.5 µM (active) in assay [4]; 20.9 µM (active) in [5]; 5.26 µM (active) in [17]. The Potency in assay [15] is 8.33 µM (active); in [16], 20.9 µM (active); in [12] it was 5.9 µM (active).
On to `CCOP(=O)(OCC)C(C)NC(=O)N(CCCl)N=O` (centres undefined), for which the Potency entry in assay [13], in assay [1], in [2], in [3], in assay [5] and in assay [8] was “inactive” each time. Besides, the Potency result in [14], in assay [18], in assay [11], in assay [15] and in assay [12] was “inactive” each time.
As to `Cc1c(C(=O)Nc2cccc(C(F)(F)F)c2)cc(-c2ccccc2)n1CCCN1CCOCC1`, the Potency in assay [1] was 3.72 µM (active); in assay [2], 11.8 µM (active); in assay [3], 18.7 µM (active); in assay [4], 13.2 µM (active); in [17] it was 16.6 µM (active); in [20] it was 18.7 µM (active). Also, the Potency in assay [6] is 11.8 µM (active); in assay [7] it was 20.9 µM (active); in [11], 16.6 µM (active); in assay [15], 5.9 µM (active); in [12], 0.372 µM (active).
For `CN1CCN(c2ccc([N+](=O)[O-])c3no[n+]([O-])c23)CC1`, the Potency in [1] is 23.5 µM (active); in [2], 18.7 µM (active); in [3], 20.9 µM (active); in [4], 18.7 µM (active); in [5], 16.6 µM (active); in assay [17], 8.33 µM (active). Further, the Potency is 8.33 µM (active) in assay [20]; 20.9 µM (active) in assay [19]; 11.8 µM (active) in assay [8]; 23.5 µM (active) in assay [9]; 20.9 µM (active) in [18]; 18.7 µM (active) in assay [10]. Also, the Potency in [11] is 18.7 µM (active); in [15], 8.33 µM (active); in assay [16], 14.8 µM (active); in [12] it was 4.18 µM (active).
